Data on nine compounds can be found in PubChem BioAssay (Tox21).

Several values for one entry are separate records, joined by “and”; a condition that tells them apart may be missing. Equal entries are not always repeated. Inconclusive results are not listed. Activity calls are given as the source filed them. Unless noted, the call rests on the fitted dose curve; in most records, active means well fitted curve in the direction sought with a large enough effect in the repeat runs; inconclusive means weak or mixed curves; inactive means no such curve, though single readings can be large; an effect the other way counts as inactive or inconclusive.

The nature of experiment [1]: qHTS assay to identify small molecule antagonists of the estrogen receptor alpha (ER-alpha) signaling pathway using the BG1 cell line in the presence of 0.1 nM 17-beta-estradiol - cell viability counter screen (AID 1259241). Further: nearly all actives have a fitted effect of over 40% in size. A digest of the protocol:
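Live-cell protease activity (CellTiter-Fluor fluorescence, 30 min) was read in the same wells after VM7Luc4E2 cells had been exposed to compounds with 0.1 nM 17beta-estradiol for 22 hr at 37C.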

Experiment [2] in a line: qHTS assay to identify small molecule HDAC inhibitors (AID 1259364). Further: potency means the concentration at half of the fitted maximal effect.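 Further: wild-type HCT-116 cells with endogenous class I/II HDAC activity; nearly all actives have a fitted effect of over 45% in size.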 Put shortly: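 Screening used wild-type human colon HCT-116 cells incubated overnight, dosed with compounds for 2 hours, and assayed with a homogeneous luminogenic HDAC I/II reagent for 30 minutes at room temperature.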
A general note: qHTS replaces the single test concentration by a dilution series.

Experiment [3] can be described thus: qHTS assay to identify small molecule HDAC inhibitors - cell viability counter screen (AID 1259365). Further: series mostly up to about 92 µM; nearly all actives have a fitted effect of over 50% in size. Put shortly: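 HCT-116 (wild type), 1,500 cells/well, overnight 37C/5% CO2; compound in DMSO 2hr; CellTiter-Glo 30min RT; luminescence read.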
Experiment [4] in a line: qHTS assay to identify small molecule agonists of the sonic hedgehog signaling (Shh) pathway - cell viability counter screen (AID 1259366). Further: nearly all actives have a fitted effect of over 50% in size. Further: potency means the concentration at half of the fitted maximal effect. Put shortly: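 CellTiter-Fluor fluorescence read-out, 1 hr at 37C, added after 23hr compound exposure. Cells: 3T3 Gli1-Luc, an NIH/3T3 clone with stably integrated Gli1-Luc reporter, plated 4hr before compound.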
A short description of experiment [5]: qHTS assay to identify small molecule antagonists of the sonic hedgehog signaling (Shh) pathway - cell viability counter screen (AID 1259367). Further: nearly all actives have a fitted effect of over 55% in size. Further: potency means the concentration at half of the fitted maximal effect. Put shortly:
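Viability was read by CellTiter-Fluor fluorescence in the same wells, reagent added 23 hr into compound treatment and incubated 1 hr at 37C. The 3T3 Gli1-Luc reporter cells (2,000/well) received conditioned medium after compound and ran 24 hr.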

A short description of experiment [6]: qHTS assay to identify small molecule agonists of the sonic hedgehog signaling (Shh) pathway (AID 1259368; calls by dose curve;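 further: NIH/3T3-derived 3T3Gli1-Luc cells carrying a stable Gli1-driven firefly luciferase reporter; series mostly up to about 92 µM; nearly all actives have a fitted effect of over 15% in size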). Put shortly: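 Hedgehog pathway agonism scored by increased firefly luciferase luminescence in 3T3Gli1-Luc cells treated 24 hr at 37 C; detection used a 30 min room-temperature reagent incubation.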
Experiment [7] can be described thus: qHTS assay to identify small molecule antagonists of the sonic hedgehog signaling (Shh) pathway (AID 1259369; calls by dose curve; further: nearly all actives have a fitted effect of over 45% in size; further: potency means the concentration at half of the fitted maximal effect). Put shortly:
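NIH/3T3 stable Gli1-Luc clone, 2,000 cells/well, 4hr settle; cpd + conditioned medium 24hr; Luc reagent 30min RT; luminescence.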

In experiment [8] the target is Estrogen receptor beta (Homo sapiens) (UniProt Q92731). Description: qHTS assay to identify small molecule agonists of the estrogen receptor beta (ER-beta) signaling pathway (AID 1259377; active means well fitted activation curve with a large enough effect in the signal ratio in the repeat runs, not every such curve was filed as active; the % refers to the signal ratio). Put shortly: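 Beta-lactamase reporter readout: fluorescence of LiveBLAzer B/G FRET substrate after 2 h at room temperature, following 16 h compound treatment of ER-beta-UAS-bla HEK293T cells at 37C in 2% charcoal-stripped FBS medium.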

For experiment [9] the target is unchanged. Description: qHTS assay to identify small molecule antagonists of the estrogen receptor beta (ER-beta) signaling pathway (AID 1259378; active means well fitted inhibition curve with a large enough effect in the signal ratio in the repeat runs, not every such curve was filed as active; the % refers to the signal ratio; further: potency means the concentration at half of the fitted maximal effect). Put shortly:
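Antagonist mode: compounds added to beta-lactamase reporter HEK293T ER-beta-UAS cells stimulated with E2 (1nM final), 16 hr at 37C. LiveBLAzer B/G FRET substrate, 2 hours room temperature, fluorescence read-out.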

A short description of experiment [10]: qHTS assay to identify small molecule agonists of the androgen receptor (AR) signaling pathway in the presence of an antagonist - cell viability counter screen (AID 1259379). Further: nearly all actives have a fitted effect of over 25% in size. Further: potency means the concentration at half of the fitted maximal effect. Put shortly: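 MDA-kb2 viability measured by CellTiter-Fluor fluorescence in the same wells as the luciferase signal; nilutamide 3.0uM final; 15-point compound titration; 16 hr at 37C.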

A short description of experiment [11]: qHTS assay to identify small molecule agonists of the estrogen receptor beta (ER-beta) signaling pathway - cell viability counter screen (AID 1259380). Further: nearly all actives have a fitted effect of over 30% in size. Further: potency means the concentration at half of the fitted maximal effect. A digest of the protocol: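 Measured: luminescence from CellTiter-Glo after 30 min at room temperature, added to wells already read for the LiveBLAzer FRET reporter (2 hr substrate); ER-beta-UAS-bla HEK293T cells had 16 hr compound treatment at 37C, 5% CO2.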

The nature of experiment [12]: qHTS assay to identify small molecule antagonists of the estrogen receptor beta (ER-beta) signaling pathway - cell viability counter screen (AID 1259382). Further: nearly all actives have a fitted effect of over 55% in size. Further: potency means the concentration at half of the fitted maximal effect. Put shortly:
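Readout: luminescence, CellTiter-Glo, same wells as bla assay. System: ER-beta-UAS-bla GripTite HEK293T, 2% charcoal-stripped FBS. Exposure: compounds plus 1nM 17-beta-estradiol, 16 hr, 37C.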

Experiment [13] can be described thus: qHTS assay to identify small molecule agonists or antagonists of the thyroid stimulating hormone receptor (TSHR) signaling pathway - wild type cell line counter screen (AID 1259384; calls by dose curve). A digest of the protocol: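 Counter screen in untransfected Hek293: compounds (15-point titration, triplicate) plus phosphodiesterase inhibitor Ro20-1724 added after 18 h plating; 30 min RT. Intracellular cAMP via competitive d2/cryptate immunoassay, 1 h incubation.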

Experiment [14] deals with Thyrotropin receptor (Homo sapiens) (UniProt P16473). Description: qHTS assay to identify small molecule antagonists of the thyroid stimulating hormone receptor (TSHR) signaling pathway (AID 1259385; calls by dose curve; further: nearly all actives have a fitted effect of over 20% in size; further: potency means the concentration at half of the fitted maximal effect). A digest of the protocol:
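Antagonist mode: compound-treated TSHR-expressing HEK293 cells were stimulated with 1.5 ng/mL TSH (final) in presence of Ro20-1724 for 30 min at RT. HTRF cAMP detection after 1 h; each compound tested at 15 concentrations, triplicate.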

Experiment [15] deals with Estrogen receptor (Homo sapiens) (UniProt P03372). Description: qHTS assay to identify small molecule antagonists of the estrogen receptor alpha (ER-alpha) signaling pathway using the BG1 cell line in the presence of 0.1 nM 17-beta-estradiol (AID 1259244). Further: nearly all actives have a fitted effect of over 50% in size. Further: potency means the concentration at half of the fitted maximal effect. Put shortly:
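Compounds were tested against 0.1 nM (final) 17beta-estradiol in VM7Luc4E2 cells, which express full-length ER-alpha and an ERE-luciferase reporter; luminescence was recorded following 22 h exposure.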

Experiment [16] shares this target. In words: qHTS assay to identify small molecule agonists of the estrogen receptor alpha (ER-alpha) signaling pathway in the presence of an antagonist (AID 1259383; calls by dose curve; further: top concentration of the series differs between compounds; nearly all actives have a fitted effect of over 15% in size). Put shortly:
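Quantitative HTS confirmation: compounds titrated at 15 concentrations onto estrogen-deprived VM7Luc4E2 cells carrying a four-ERE luciferase construct, with ICI-182,780 present at 10.0nM final. Signal is luminescence after 22hr exposure.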

A short description of experiment [17]: qHTS assay to identify small molecule phospholipidosis (PLD) inducers (AID 1259344; active means well fitted curve in the direction sought with a large enough effect; an effect the other way counts as inactive or inconclusive). Put shortly:
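Phospholipid accumulation was scored by imaging: fixed, Hoechst-counterstained HepG2 cells stained with LipidTOX Red after 24 h compound exposure at 37 C. Read-outs were pit count and pit intensity per well or per cell, with amiodarone and DMSO controls.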

Experiment [18] is described as follows: qHTS assay to identify small molecule antagonists of the androgen receptor (AR) signaling pathway using the MDA cell line in the presence of 0.5 nM R1881 - cell viability counter screen (AID 1259242). Further: nearly all actives have a fitted effect of over 45% in size. A digest of the protocol: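 Concentration-response screen of compounds for toxicity in MDA-kb2 reporter cells: 16 hr at 37C with 0.5 nM R1881, endpoint live-cell protease fluorescence measured in the reporter wells.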

Thyrotropin receptor (Homo sapiens), sequence (P16473 whole entry, looked up): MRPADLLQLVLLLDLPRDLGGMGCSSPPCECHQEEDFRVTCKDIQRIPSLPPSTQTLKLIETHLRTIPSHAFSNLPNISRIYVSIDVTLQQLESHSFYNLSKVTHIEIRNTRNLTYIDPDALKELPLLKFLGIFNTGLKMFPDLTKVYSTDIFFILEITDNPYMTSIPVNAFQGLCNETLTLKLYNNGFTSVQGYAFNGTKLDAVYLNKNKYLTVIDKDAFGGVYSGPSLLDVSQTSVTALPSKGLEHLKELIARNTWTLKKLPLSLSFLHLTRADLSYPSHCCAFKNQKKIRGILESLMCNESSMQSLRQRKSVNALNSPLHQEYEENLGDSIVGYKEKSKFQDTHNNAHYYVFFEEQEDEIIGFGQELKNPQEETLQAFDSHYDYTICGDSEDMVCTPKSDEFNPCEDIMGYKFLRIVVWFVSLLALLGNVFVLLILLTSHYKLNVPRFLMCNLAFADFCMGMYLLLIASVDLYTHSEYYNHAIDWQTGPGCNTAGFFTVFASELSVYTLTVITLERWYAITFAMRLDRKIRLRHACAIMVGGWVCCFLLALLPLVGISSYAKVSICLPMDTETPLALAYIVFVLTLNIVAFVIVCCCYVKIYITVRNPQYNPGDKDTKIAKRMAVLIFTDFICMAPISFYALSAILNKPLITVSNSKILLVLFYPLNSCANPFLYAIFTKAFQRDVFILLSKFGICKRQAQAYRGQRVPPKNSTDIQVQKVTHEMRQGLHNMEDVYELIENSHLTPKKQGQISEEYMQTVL
Estrogen receptor beta (Homo sapiens), sequence (Q92731 whole entry, looked up): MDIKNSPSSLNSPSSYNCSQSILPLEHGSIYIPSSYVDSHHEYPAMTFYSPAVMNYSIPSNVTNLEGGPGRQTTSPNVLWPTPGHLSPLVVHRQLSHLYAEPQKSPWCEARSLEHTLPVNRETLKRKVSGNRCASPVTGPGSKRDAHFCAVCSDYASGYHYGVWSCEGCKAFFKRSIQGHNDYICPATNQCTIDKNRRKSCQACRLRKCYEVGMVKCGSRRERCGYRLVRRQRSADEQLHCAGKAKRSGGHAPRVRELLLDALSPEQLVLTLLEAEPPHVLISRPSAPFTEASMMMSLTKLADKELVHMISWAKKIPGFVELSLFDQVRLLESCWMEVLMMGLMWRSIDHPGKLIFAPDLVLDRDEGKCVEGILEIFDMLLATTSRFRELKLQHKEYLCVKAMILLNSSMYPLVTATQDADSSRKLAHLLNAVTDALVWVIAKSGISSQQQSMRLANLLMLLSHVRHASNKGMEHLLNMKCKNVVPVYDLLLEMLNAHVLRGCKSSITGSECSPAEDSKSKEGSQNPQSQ
Estrogen receptor (Homo sapiens), sequence (P03372 whole entry, looked up): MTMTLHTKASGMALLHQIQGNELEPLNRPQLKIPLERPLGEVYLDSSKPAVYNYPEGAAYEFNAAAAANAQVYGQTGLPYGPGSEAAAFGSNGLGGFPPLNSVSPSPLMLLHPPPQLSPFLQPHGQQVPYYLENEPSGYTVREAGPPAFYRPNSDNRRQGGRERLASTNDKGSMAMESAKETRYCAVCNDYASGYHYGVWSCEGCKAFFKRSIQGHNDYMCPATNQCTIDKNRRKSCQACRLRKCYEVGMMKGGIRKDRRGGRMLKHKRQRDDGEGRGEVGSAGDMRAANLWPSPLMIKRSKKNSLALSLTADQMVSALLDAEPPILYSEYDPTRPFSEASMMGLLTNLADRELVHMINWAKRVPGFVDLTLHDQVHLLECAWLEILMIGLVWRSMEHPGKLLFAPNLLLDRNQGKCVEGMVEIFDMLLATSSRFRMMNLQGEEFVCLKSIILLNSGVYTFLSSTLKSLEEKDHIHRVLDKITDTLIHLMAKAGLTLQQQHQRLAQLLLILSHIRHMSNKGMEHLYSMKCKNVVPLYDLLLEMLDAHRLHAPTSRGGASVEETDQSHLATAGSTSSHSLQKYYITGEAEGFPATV

For the compound `CCCCCCCCP(=O)(O)O`, the Potency result in experiment [1], in [2], in [3], in experiment [4], in experiment [5] and in [6] was “inactive” in each case. The Potency entry in experiment [7], in experiment [8], in experiment [9], in [10], in [11] and in experiment [12] was “inactive” in each case. The Potency result in [14] is “inactive”. Moreover, the outcome in [13] was inactive.
On to `CCC[N+](CCC)(CCC)CCC`, for which the Potency entry in experiment [1], in experiment [15], in experiment [2], in [3], in [4] and in experiment [6] was “inactive” throughout. The Potency entry in [7], in experiment [10], in experiment [11], in experiment [12] and in [16] was “inactive” throughout.
In the case of `Nc1ccccc1C(=O)OCCc1ccccc1`, the Potency entry in experiment [1], in experiment [3], in experiment [4], in [5], in experiment [7] and in [14] was “inactive” throughout. Besides, the Potency in experiment [2] was 9.73 µM (active) and 3.86 µM (active); in experiment [11], 9.73 µM (active) and 7.7 µM (active). Also, in [13], the compound was called inactive.
Turning to `COc1cc(C[C@@H](C)N)c(OC)cc1Br`, the Potency entry in experiment [1], in experiment [15], in experiment [3], in experiment [5], in experiment [6] and in [10] was “inactive” throughout. The Potency entry in [16] and in experiment [14] was “inactive” throughout. Besides, the compound was classed as inactive in experiment [17] and in experiment [13]. Further, the Potency in [11] was 35.3 µM (active).
As to `CON(C)C(=O)Nc1ccc(Cl)cc1`, the Potency entry in [1], in experiment [3], in experiment [4], in [6], in experiment [8] and in experiment [9] was “inactive” in each case. For the same compound, the Potency result in experiment [10], in [11], in experiment [12], in experiment [16] and in experiment [14] was “inactive” in each case. Also, the outcome in [13] was inactive.
As for `Cc1nc2ccccc2c(=O)n1-c1ccccc1Cl`, the Potency entry in [18], in experiment [15], in experiment [2], in [3], in experiment [6] and in experiment [8] was “inactive” each time. Further, the Potency entry in experiment [9], in experiment [10], in experiment [11], in [12] and in experiment [16] was “inactive” each time. Besides, the call in experiment [17] was inactive. Besides, the Potency in experiment [4] is 10.6 µM (active); in experiment [5] it was 2.38 µM (active).
With `O=C1c2ccccc2C(=O)N1SC(Cl)(Cl)Cl`, the Potency result in experiment [1], in experiment [2], in [3], in experiment [6], in experiment [8] and in experiment [12] was “inactive” in each case. The Potency result in experiment [16] and in experiment [14] was “inactive” throughout. The Potency in [15] is 15.1 µM (active) and 21.7 µM (active); in experiment [4], 12 µM (active) and 9.69 µM (active); in experiment [5] it was 9.55 µM (active) and 17.2 µM (active); in experiment [7], 1.07 µM (active) and 1.93 µM (active); in experiment [10] it was 26.9 µM (active) and 27.3 µM (active). The outcome in [13] was inactive.
Turning to `CCCCCCCCn1sccc1=O`, the Potency is 30.7 µM (active) in experiment [15]; 4.34 µM (active) and 3.21 µM (active) in experiment [4]; 4.34 µM (active) in experiment [5]; 1.37 µM (active) and 1.02 µM (active) in experiment [7]; 27.4 µM (active) and 32.1 µM (active) in [9]; 30.7 µM (active) and 28.6 µM (active) in experiment [11]. Besides, the Potency in experiment [12] was 27.4 µM (active) and 28.6 µM (active); in experiment [14], 61.3 µM (active) and 71.9 µM (active). Besides, the Potency entry in experiment [2], in experiment [3], in [6], in [8] and in experiment [16] was “inactive” throughout. The compound was called inactive in experiment [13].
Take `C[N+]1(CCF)[C@@H]2CC[C@H]1CC(OC(=O)C(O)(c1ccccc1)c1ccccc1)C2` (some centres not stated): the Potency entry in experiment [1], in [15], in experiment [3], in [4], in experiment [6] and in experiment [7] was “inactive” throughout. In addition, the Potency entry in experiment [10], in experiment [11], in experiment [12], in experiment [16] and in experiment [14] was “inactive” in each case. The compound was classed as inactive in experiment [17] and in experiment [13].
